77 compounds from the supplement of paper PMC9399229 can be followed below.

Structures are written as SMILES. Counter-ions that a name gives are not always drawn. ± gives the standard deviation of the averaged measurements. Over roughly 1,900 compounds, “relative cell viability (CellTiter-Glo), compound alone” has its median near 1; the lowest 2% begin near 0.16. This excerpt belongs to a sample that is enriched for the lowest values.

This test concerns Hep3B. Description: relative cell viability (CellTiter-Glo), compound alone (fraction); higher = more viable cells (less growth inhibition). The conditions noted are these: cabozantinib 0 µM; 4 days. For orientation: ATP-based viability assays read luminescence as a measure of living cells.
Regarding `CCn1cc(NC(=S)Nc2cc(Cl)ccc2OC)c(C(N)=O)n1`, the relative cell viability is 1.44 ± 0.14.
Compound `C1=N/C2=N/c3ccc(OCCN4CCCC4)c(c3)COC/C=C/COCc3cccc(c3)C(=C1)N2` [Pacritinib (SB1518)] had a relative cell viability of 0.1545 ± 0.0015.
Compound `CN(C)c1cccc(-c2c3c(=O)n(-c4ccccc4Cl)[nH]c3cc(=O)n2C)c1` registered a relative cell viability of 1.12 ± 0.1.
As for `O=C(NCCS(=O)(=O)c1ccc(C(F)(F)F)cn1)c1ccc(Cl)cc1`, the relative cell viability was found to be 1.2 ± 0.049.
Regarding `C[C@@H](Oc1cc(-n2cnc3ccc(CN4CCN(C)CC4)cc32)sc1C(N)=O)c1ccccc1C(F)(F)F`, the relative cell viability was found to be 0.668 ± 0.04.
On to `O=C1CCC[C@@H]2[C@H]3CCC[N+]4([O-])CCC[C@@H](CN12)[C@@H]34` (some centres not stated) [Oxymatrine], for which the relative cell viability was 1.09 ± 0.21.
In turn, `CC1CNc2c(cccc2S(=O)(=O)N[C@@H](CCCNC(=N)N)C(=O)N2CC[C@@H](C)C[C@@H]2C(=O)O)C1` (some centres not stated) [Argatroban] returned a relative cell viability of 1.02 ± 0.17.
Under `CO[C@H]1C[C@@H]2CC[C@@H](C)[C@@](O)(O2)C(=O)C(=O)N2CCCC[C@H]2C(=O)O[C@H]([C@H](C)C[C@@H]2CC[C@@H](OC(=O)C(C)(CO)CO)[C@H](OC)C2)CC(=O)[C@H](C)/C=C(\C)[C@@H](O)[C@@H](OC)C(=O)[C@H](C)C[C@H](C)/C=C/C=C/C=C/1C` stands 1.04 ± 0.013; under `CCOC(=O)[C@H](CCc1ccccc1)N[C@H]1CCCN2CCC[C@@H](C(=O)O)N2C1=O` [Cilazapril Monohydrate], 0.947 ± 0.13; under `CC(C)(C)C[C@@H]1N[C@@H](C(=O)N[C@H]2CC[C@H](O)CC2)[C@H](c2cccc(Cl)c2F)[C@]12C(=O)Nc1cc(Cl)ccc12`, 1.09 ± 0.025.
As to `O=C1c2c(O)ccc(O)c2C(=O)c2c(NCCNCCO)ccc(NCCNCCO)c21` [Mitoxantrone], the relative cell viability was found to be 0.0757 ± 0.0097.
Under `O=C1c2c(O)ccc(O)c2C(=O)c2c(NCCNCCO)ccc(NCCNCCO)c21` [Mitoxantrone HCl] stands 0.0676 ± 0.0056; under `O=C1c2cccc(O)c2C(=O)c2c(O)cc(CO)cc21` [Aloe-emodin], 0.96 ± 0.11.
On to `Cc1ccc([N+](=O)[O-])cc1S(=O)(=O)N(C)/N=C/c1cnc2ccc(Br)cn12`, for which the relative cell viability turned out to be 0.139 ± 0.01.
Under `Nc1nc(NC2CC2)cc(-c2cccc(Cl)c2Cl)n1` stands 1.162 ± 0.0077; under `NS(=O)(=O)NCCNc1nonc1/C(=N/O)Nc1ccc(F)c(Br)c1`, 1.24 ± 0.064.
`Fc1ccc2[nH]ccc2c1-c1nc(N2CCOCC2)c2sc(CN3CCN(CC4CC4)CC3)cc2n1` yielded a relative cell viability of 0.871 ± 0.011.
For the compound `Cn1cncc1[C@@](N)(c1ccc(Cl)cc1)c1ccc2c(c1)c(-c1cccc(Cl)c1)cc(=O)n2C` [Tipifarnib], the relative cell viability was determined as 0.995 ± 0.046.
Take `Cc1nc(-c2cn3c(n2)-c2ccc(-c4cnn(C(C)(C)C(N)=O)c4)cc2OCC3)n(C(C)C)n1`: the relative cell viability is 1.01 ± 0.032.
The same measure for `c1ccc(NCc2ccc(CNc3ccccn3)cc2)nc1`: 1.09 ± 0.085; for `COc1cc([C@@H]2c3cc4c(cc3[C@@H](O[C@@H]3O[C@@H]5CO[C@@H](c6cccs6)O[C@H]5[C@H](O)[C@H]3O)[C@H]3COC(=O)[C@H]23)OCO4)cc(OC)c1O` [Teniposide]: 0.113 ± 0.0088.
Regarding `COc1cc([C@@H]2c3cc4c(cc3[C@@H](O[C@@H]3O[C@@H]5CO[C@@H](C)O[C@H]5[C@H](O)[C@H]3O)[C@H]3COC(=O)[C@H]23)OCO4)cc(OC)c1O` [Etoposide], the relative cell viability came to 1.22 ± 0.11.
As for `COc1cccc(C=NCCN=Cc2cccc(OC)c2[O-])c1[O-].[Cl-].[Mn+3]`, the relative cell viability amounted to 1.04 ± 0.041.
In the case of `Nc1ccc(-c2ccc3ncc4ccc(=O)n(-c5cccc(C(F)(F)F)c5)c4c3c2)cn1` [Torin 2], the relative cell viability came out at 0.147 ± 0.014.
As for `COc1ccc(-c2ccc3ncc4c(c3c2)n(-c2ccc(N3CCNCC3)c(C(F)(F)F)c2)c(=O)n4C)cn1`, the relative cell viability amounted to 0.202 ± 0.013.
Under `CN1C(=O)C(Cc2c[nH]c3ccccc23)NC1=S` (configuration not stated) [Necrostatin-1] stands 1.154 ± 0.0058; under `CCn1c(N)c(C(=O)NC)c(=O)c2ccc(C#CC(C)(O)COC)nc21` (configuration not stated), 0.951 ± 0.15.
Compound `Cc1ccc(-n2sc(=O)n(Cc3ccc(F)cc3)c2=O)cc1` returned a relative cell viability of 1.03 ± 0.086.
Turning to `C=CC(=O)Nc1cc(Nc2nccc(-c3c[nH]c4ccccc34)n2)c(OC)cc1N(C)CCN(C)C`, the relative cell viability is 0.913 ± 0.049.
Regarding `O=C(NC[C@H](O)CN1CCc2ccccc2C1)c1cc(NC2COC2)ncn1`, the relative cell viability is 1.09 ± 0.029.
Compound `Cn1c(Nc2ccc(C(F)(F)F)cc2)nc2cc(Oc3ccnc(-c4ncc(C(F)(F)F)[nH]4)c3)ccc21` returned a relative cell viability of 0.9528 ± 0.0094.
`CN[C@@H](C)C(=O)N[C@H](C(=O)N1CCC[C@H]1C(=O)Nc1snnc1-c1ccccc1)C1CCCCC1` yielded a relative cell viability of 0.229 ± 0.13.
The same measure for `CC[C@@H]1/C=C(\C)C[C@H](C)C[C@H](OC)[C@H]2O[C@@](O)(C(=O)C(=O)N3CCCC[C@H]3C(=O)O[C@H](/C(C)=C/[C@@H]3CC[C@@H](O)[C@H](OC)C3)[C@H](C)[C@@H](O)CC1=O)[C@H](C)C[C@@H]2OC` [Ascomycin (FK520)]: 1.16 ± 0.12; for `CN(NC(=O)CC(=O)NN(C)C(=S)c1ccccc1)C(=S)c1ccccc1` [Elesclomol (STA-4783)]: 0.0115 ± 0.0045.
Under `O=C(O)CCNC(=O)c1ccccc1` [Betamipron] stands 0.9 ± 0.089.
The compound `O=C(O)c1ccccc1` [Benzoic Acid] came in with a relative cell viability of 1.26 ± 0.07.
For the compound `COc1cc(N2CCC(N3CCN(C)CC3)CC2)ccc1Nc1ncnc(Nc2ccccc2S(=O)(=O)C(C)C)n1`, the relative cell viability came out at 0.887 ± 0.056.
With `Cc1cc(Nc2ccc(NC(=O)c3ccc(Nc4ccnc5ccccc45)cc3)cc2)nc(N)n1`, the relative cell viability was found to be 0.227 ± 0.023.
The compound `CN(C)CCCNC(=O)c1ccc(-c2cc(O)c3ncccc3c2)cc1` registered a relative cell viability of 0.898 ± 0.27.
As for `Cc1ccc(NC(=O)C2(c3ccc4c(c3)OC(F)(F)O4)CC2)nc1-c1cccc(C(=O)O)c1` [VX-809 (Lumacaftor)], the relative cell viability came to 0.144 ± 0.025.
The compound `CC(C)(CO)c1cc2cc(NC(=O)C3(c4ccc5c(c4)OC(F)(F)O5)CC3)c(F)cc2n1C[C@@H](O)CO` returned a relative cell viability of 1.14 ± 0.18.
Compound `C[C@]1(c2nc3c(C(N)=O)cccc3[nH]2)CCCN1` [Veliparib (ABT-888)] gave a relative cell viability of 1.02 ± 0.44.
Turning to `CN1CCN(C2CCN(C(=O)Nc3cc(Oc4ccc(NC(=O)C5(C(=O)Nc6ccc(F)cc6)CC5)c(F)c4)ccn3)CC2)CC1` [Golvatinib (E7050)], the relative cell viability was 1.15 ± 0.079.
For the compound `COc1ccc(-c2cc(=O)c3c(O)cc(O)cc3o2)cc1O` [Diosmetin], the relative cell viability turned out to be 1.35 ± 0.14.
The same measure for `O=c1cc(CN2CCOCC2)occ1OCCCCCSc1ccnc2cc(C(F)(F)F)ccc12`: 1.29 ± 0.14.
Regarding `CC/C(=C(\c1ccccc1)c1ccc(OCCN(C)C)cc1)c1ccccc1` [Tamoxifen Citrate], the relative cell viability was found to be 1.26 ± 0.064.
The compound `CC/C(=C(\c1ccc(O)cc1)c1ccc(OCCNC)cc1)c1ccccc1` [Endoxifen HCl] displayed a relative cell viability of 1.16 ± 0.081.
Turning to `CN(C)Cc1c(C(=O)NCCOc2ccc(C(=O)NO)cc2)oc2ccccc12`, the relative cell viability came to 0.153 ± 0.054.
As to `O=C(Nc1c[nH]nc1-c1nc2ccc(CN3CCOCC3)cc2[nH]1)NC1CC1`, the relative cell viability was 0.3 ± 0.036.
The same measure for `O=[N+]([O-])c1ccc2c(c1)S(=O)(=O)C=C2` [Stattic]: 1.03 ± 0.043.
In the case of `N#Cc1cc(CN2CCC(Nc3ncnc4sc(Cl)cc34)CC2)ccc1F`, the relative cell viability was 1.42 ± 0.079.
The same measure for `C[C@]12CC[C@@H]3c4ccc(OC(=O)c5ccccc5)cc4CC[C@H]3[C@@H]1CC[C@@H]2O` [Estradiol Benzoate]: 1.19 ± 0.14; for `COc1ccc(Cn2ccc3ccc(C(=O)NO)cc32)cc1`: 0.909 ± 0.14; for `CCN(CC)CCNC(=O)c1ccc(N)cc1` [Procainamide HCl]: 0.954 ± 0.032.
`CCN(CC)Cc1ccc2cc(COC(=O)Nc3ccc(C(=O)NO)cc3)ccc2c1` [Givinostat (ITF2357)] had a relative cell viability of 0.156 ± 0.0025.
For `OCc1ccc(O[C@@H]2O[C@H](CO)[C@@H](O)[C@H](O)[C@H]2O)cc1` [Gastrodin], the relative cell viability was determined as 1.354 ± 0.0026.
In turn, `CCS(=O)(=O)Nc1ccc2c(c1)/C(=C(/Nc1ccc(CN3CCCCC3)cc1)c1ccccc1)C(=O)N2` [Hesperadin] showed a relative cell viability of 0.112 ± 0.0022.
Under `CN(C)Cc1cccc(N/C(=C2\C(=O)Nc3cc(C(N)=O)ccc32)c2ccccc2)c1` stands 0.7302 ± 0.0057; under `COC(=O)c1ccc2c(c1)NC(=O)/C2=C(\Nc1ccc(N(C)C(=O)CN2CCN(C)CC2)cc1)c1ccccc1` [Nintedanib (BIBF 1120)], 0.761 ± 0.038; under `CCCCN(Cc1ccc(C(=O)NO)cc1)C(=O)Nc1ccccc1` [Nexturastat A], 1.06 ± 0.17.
In the case of `CC(=O)Nc1ccc(C(=O)Nc2ccccc2N)cc1` [CI994 (Tacedinaline)], the relative cell viability was found to be 1.17 ± 0.1.
The compound `CC(C)[C@H](C(=O)Nc1ccc(C(=O)NO)cc1)c1ccccc1` displayed a relative cell viability of 0.138 ± 0.015.
Take `CCn1cc(-c2ccnc3[nH]c(-c4cccc(CN(C)C)c4)cc23)c(-c2ccc(NC(=O)N(C)C)cc2)n1`: the relative cell viability came out at 0.94 ± 0.099.
Under `COc1ccccc1-c1cc(Nc2cccc(CS(N)(=O)=O)c2)ncn1` stands 1.11 ± 0.029; under `CN(C)C(=O)Nc1cccc(-c2ccc(N(C)C)cc2)c1` [Atglistatin], 1.37 ± 0.12.
In turn, `O=C(Nc1cc(C(F)(F)F)ccc1N1CCCCC1)c1ccncc1` registered a relative cell viability of 1.07 ± 0.016.
Compound `CC(C)n1nc(-c2ccc3oc(N)nc3c2)c2c(N)ncnc21` had a relative cell viability of 0.387 ± 0.022.
Consider `CC1(C)CCC[C@]2(C)[C@H]3CC(=O)O[C@]3(C)CC[C@@H]12` [Sclareolide], for which the relative cell viability turned out to be 0.9838 ± 0.007.
As for `COc1ccc(-c2nc(N3CCOCC3)c3sc(CN(C)c4ncc(C(=O)NO)cn4)cc3n2)cn1`, the relative cell viability amounted to 0.132 ± 0.013.
Compound `Cc1c(CN2CCN(C(=O)[C@H](C)O)CC2)sc2c(N3CCOCC3)nc(-c3cnc(N)nc3)nc12` yielded a relative cell viability of 0.546 ± 0.022.
Turning to `CS(=O)(=O)N1CCN(Cc2cc3nc(-c4cccc5[nH]ncc45)nc(N4CCOCC4)c3s2)CC1`, the relative cell viability came out at 1.17 ± 0.013.
Under `Cc1c(Cc2ccc3ccccc3n2)c2cc(F)ccc2n1CC(=O)O` stands 1.08 ± 0.055; under `CN1C(C(=O)Nc2ccccn2)=C(O)c2sccc2S1(=O)=O` [Tenoxicam], 1 ± 0.051; under `O=C(COc1ccc(C(=O)c2ccccc2)cc1)NC1CCN(Cc2ccccc2)CC1` [AdipoRon], 0.881 ± 0.096.
For `CN1CCN(c2ccc3nc(-c4c(N)c5c(F)cccc5[nH]c4=O)[nH]c3c2)CC1` [Dovitinib (TKI-258, CHIR-258)], the relative cell viability came out at 0.85 ± 0.018.
Compound `CN1CCN(c2ccc3nc(-c4c(N)c5c(F)cccc5[nH]c4=O)[nH]c3c2)CC1` [Dovitinib (TKI-258) Dilactic Acid] showed a relative cell viability of 0.6208 ± 0.0046.
`CN1CCN(c2ccc3nc(-c4c(N)c5c(F)cccc5[nH]c4=O)[nH]c3c2)CC1` [Dovitinib (TKI258) Lactate] showed a relative cell viability of 0.67 ± 0.011.
